Measured values from the supplement of paper PMC13380429.
Values without a mark were called inactive.

Tested on: Vero E6 infected with SARS-CoV-2
Test: inhibition of SARS-CoV-2 cytopathic effect; higher = more antiviral protection, active = above 15
Conditions: 48 h

Structure (SMILES) | inhibition of SARS-CoV-2 cytopathic effect (1 nM) | inhibition of SARS-CoV-2 cytopathic effect (8.33 nM) | inhibition of SARS-CoV-2 cytopathic effect (100 nM) | inhibition of SARS-CoV-2 cytopathic effect (833.33 nM) | inhibition of SARS-CoV-2 cytopathic effect (10000 nM)
CCOCCOc1ccccc1C(N)=O [etosalamide] | -2.2% | -0.59% | -5.45% | -5.67% | -2.33%
COC(=O)[C@H](Cc1cccc(C(=N)N)c1)[C@@H](C)NC(=O)c1ccc(-c2cc[n+]([O-])cc2)cc1 [otamixaban] | -2.31% | -2.54% | -1.48% | -0.51% | -3.22%
O=C(NN1C(=O)[C@@H]2[C@@H]3C=C[C@@H]([C@H]4C[C@@H]34)[C@@H]2C1=O)c1ccc(C(F)(F)F)cc1 [tecovirimat] | 1.41% | 2.44% | 2.71% | 0.04% | -0.46%
CC(C)n1cnc2c(NCCc3ccc(O)cc3)nc(-c3csc4ccccc34)nc21 [stemregenin-1] | 1.26% | 0.69% | 1.35% | -0.07% | 18.1% (active)
COc1ccc2c(NC(=O)Nc3cccc(C(F)(F)F)n3)ccnc2c1 | 1.28% | 1.81% | 2.91% | 10.2% | 11.1%
CC(CCc1ccc(O)cc1)NCC(O)c1ccc(O)cc1 (stereo not given) [ractopamine] | -2.7% | -0.49% | -1.47% | -0.11% | 1.53%
C[N+]12CCC(CC1)C(OC(=O)C(O)(c1ccccc1)c1ccccc1)C2 (stereo not given) [clidinium] | -2.04% | 1.76% | -0.23% | 0.86% | -1.97%
C[C@]1(c2nc3c(C(N)=O)cccc3[nH]2)CCCN1 [veliparib] | 3.9% | 7.83% | 5.13% | 4.23% | 8.58%
CCC[C@H](N[C@H]1CCc2cc(F)cc(F)c2C1)C(=O)Nc1cn(C(C)(C)CNCC(C)(C)C)cn1 | 2.54% | -2.77% | -1.3% | -9.66% | -10.1%
CN1C(CCl)Nc2cc(Cl)c(S(N)(=O)=O)cc2S1(=O)=O (stereo not given) [methyclothiazide] | -0.11% | 0.15% | 1.53% | 1% | 2.28%
CCCCCCCCCCCCCC[C@@H](O)[C@@H](O)[C@@H](N)CO [phytosphingosine] | -6.1% | -0.27% | -1.1% | -3.05% | -6.04%
CC(C)SC(=N)N [S-isopropylisothiourea] | 1.63% | 0.91% | 3.8% | 0.88% | 2.04%
C[C@@H]1C[C@H]2[C@@H]3CCC4=CC(=O)C=C[C@]4(C)[C@@]3(F)[C@@H](O)C[C@]2(C)[C@@]1(O)C(=O)COP(=O)(O)O | -1.27% | 0.18% | -1.45% | -3.81% | 0.77%
O=C1c2cccc3c2[C@H](CCC3)CN1[C@@H]1CN2CCC1CC2 [palonosetron] | -2.25% | -0.74% | -0.65% | -0.13% | -0.75%
CCC1NC(=O)c2cc(S(N)(=O)=O)c(Cl)cc2N1 (stereo not given) [quinethazone] | -8.29% | -6.61% | -4.32% | -5.24% | -5.16%
CSc1ccc(C(=O)N[C@@H]2CCCC[C@@H]2NC(=O)CNC(=O)c2cc(C(F)(F)F)ccc2NC(=O)NC(C)C)cc1 | 4.3% | -0.79% | 0.52% | 0.24% | 0.79%
CCCCCCNC(=O)n1cc(F)c(=O)[nH]c1=O [carmofur] | 2.01% | 4.18% | 2.63% | 2.67% | 4.01%
C=CCOc1ccccc1OCC(O)CNC(C)C (stereo not given) [oxprenolol] | 1.58% | -0.87% | -1.99% | -0.79% | -0.79%
CCOC(=O)c1ccccc1OC(N)=O [ethyl-2-(carbamoyloxy)benzoate] | -8.28% | -7.77% | -4.5% | -2.39% | -3.35%
S=C(NC1CCCCC1)N1CCC(c2cnc[nH]2)CC1 [thioperamide] | 1.24% | 1.61% | -0.03% | 0.28% | -2.39%
